Experimental data as given in PubChem BioAssay AID1159580 (chemical genetic matrix, 2015).
Hit rate of the full screen: of about 5,500 compounds, about 2,000 (36%) were called active. Another 18% or so got no clear call; they are omitted. No stated cut-off is given here; in the data, active means normalized growth mostly below about 0.91 (no sharp cut-off); inconclusive means no clear call, values can overlap the other calls; inactive means mostly above about 0.92. This is one part of the list.

Assay: chemical genetic growth profiling, strain panel (AID 1159580);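 further: tested at 20 µM; growth read once vehicle control cultures reached saturation at 30 °C; 1 = growth at the plate median or of vehicle wells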
Details: growth OD

Measured: normalized growth

NC(=O)c1ccc[n+]([C@@H]2O[C@H](COP(=O)([O-])OP(=O)(O)OC[C@H]3O[C@@H](n4cnc5c(N)ncnc54)[C@H](O)[C@@H]3O)[C@@H](O)[C@H]2O)c1
inactive: S. cerevisiae deletion strains, locus YJR075W, strain HOC1, stronger effect = lower value 1.02 | S. cerevisiae deletion strains, locus YKL009W, strain mrt4, stronger effect = lower value 0.975 | S. cerevisiae deletion strains, locus YKL068W, stronger effect = lower value 0.987 | S. cerevisiae deletion strains, locus YKL085W, strain MDH1 (second series), stronger effect = lower value 0.986 | S. cerevisiae deletion strains, locus YKL085W, strain MDH1, stronger effect = lower value 0.986 | S. cerevisiae deletion strains, locus YKL160W, strain elf1, stronger effect = lower value 1.06 | S. cerevisiae deletion strains, locus YKL190W, strain CNB1, stronger effect = lower value 0.996 | S. cerevisiae deletion strains, locus YKR001C, strain vps1, stronger effect = lower value 0.997 | S. cerevisiae deletion strains, locus YKR026C, strain gcn3, stronger effect = lower value 1.02 | S. cerevisiae deletion strains, locus YKR091W, strain srl3, stronger effect = lower value 1.02 | S. cerevisiae deletion strains, locus YLL001W, strain dnm1, stronger effect = lower value 1.03 | S. cerevisiae deletion strains, locus YLL026W, stronger effect = lower value 1.02 | S. cerevisiae deletion strains, locus YLL041C, strain sdh2, stronger effect = lower value 1.04 | S. cerevisiae deletion strains, locus YLR027C, strain aat2, stronger effect = lower value 1.03 | S. cerevisiae deletion strains, locus YLR039C, strain RIC1, stronger effect = lower value 0.987 | S. cerevisiae deletion strains, locus YLR058C, strain SHM2, stronger effect = lower value 0.977 | S. cerevisiae deletion strains, locus YLR102C, strain apc9, stronger effect = lower value 0.989 | S. cerevisiae deletion strains, locus YLR113W, strain HOG1, stronger effect = lower value 0.982 | S. cerevisiae deletion strains, locus YLR221C, strain rsa3, stronger effect = lower value 1.04 | S. cerevisiae deletion strains, locus YLR258W, strain gsy2, stronger effect = lower value 1.04 | S. cerevisiae deletion strains, locus YLR262C, strain YPT6 (second series), stronger effect = lower value 1.05 | S. cerevisiae deletion strains, locus YLR262C, strain YPT6, stronger effect = lower value 0.939 | S. cerevisiae deletion strains, locus YLR268W, strain sec22, stronger effect = lower value 1.08 | S. cerevisiae deletion strains, locus YLR320W, strain mms22, stronger effect = lower value 1.03 | S. cerevisiae deletion strains, locus YLR330W, strain CHS5, stronger effect = lower value 0.982 | S. cerevisiae deletion strains, locus YLR342W, strain FKS1 (second series), stronger effect = lower value 0.986 | S. cerevisiae deletion strains, locus YLR342W, strain FKS1, stronger effect = lower value 1.02 | S. cerevisiae deletion strains, locus YLR357W, strain rsc2, stronger effect = lower value 1.05 | S. cerevisiae deletion strains, locus YLR370C, strain arc18, stronger effect = lower value 1.04 | S. cerevisiae deletion strains, locus YLR371W, strain rom2, stronger effect = lower value 0.977 | S. cerevisiae deletion strains, locus YLR384C, strain iki3, stronger effect = lower value 1.04 | S. cerevisiae deletion strains, locus YLR418C, strain cdc73, stronger effect = lower value 1.02 | S. cerevisiae deletion strains, locus YML016C, strain PPZ1, stronger effect = lower value 0.982 | S. cerevisiae deletion strains, locus YML032C, strain rad52, stronger effect = lower value 1.01 | S. cerevisiae deletion strains, locus YML120C, strain ndi1, stronger effect = lower value 1.04 | S. cerevisiae deletion strains, locus YML124C, strain tub3, stronger effect = lower value 0.989 | S. cerevisiae deletion strains, locus YMR058W, strain fet3, stronger effect = lower value 1.04 | S. cerevisiae deletion strains, locus YMR078C, strain ctf18, stronger effect = lower value 0.986 | S. cerevisiae deletion strains, locus YMR125W, strain sto1, stronger effect = lower value 1.06 | S. cerevisiae deletion strains, locus YMR129W, stronger effect = lower value 1.02 | S. cerevisiae deletion strains, locus YMR205C, strain PFK2, stronger effect = lower value 1.04 | S. cerevisiae deletion strains, locus YMR223W, strain ubp8, stronger effect = lower value 0.974 | S. cerevisiae deletion strains, locus YMR231W, strain pep5, stronger effect = lower value 1.04 | S. cerevisiae deletion strains, locus YMR263W, strain SAP30, stronger effect = lower value 1 | S. cerevisiae deletion strains, locus YMR307W, strain GAS1, stronger effect = lower value 0.992 | S. cerevisiae deletion strains, locus YNL067W, strain RPL9B, stronger effect = lower value 1.01 | S. cerevisiae deletion strains, locus YNL071W, strain lat1, stronger effect = lower value 1.03 | S. cerevisiae deletion strains, locus YNL128W, strain TEP1, stronger effect = lower value 0.953 | S. cerevisiae deletion strains, locus YNL153C, strain GIM3, stronger effect = lower value 1.02 | S. cerevisiae deletion strains, locus YNL183C, strain NPR1, stronger effect = lower value 0.969 | S. cerevisiae deletion strains, locus YNL209W, strain ssb2, stronger effect = lower value 1.04 | S. cerevisiae deletion strains, locus YNL233W, strain BNI4, stronger effect = lower value 1.02 | S. cerevisiae deletion strains, locus YNL248C, strain rpa49, stronger effect = lower value 1.07 | S. cerevisiae deletion strains, locus YNL250W, strain rad50, stronger effect = lower value 0.985 | S. cerevisiae deletion strains, locus YNL271C, strain bni1, stronger effect = lower value 0.994 | S. cerevisiae deletion strains, locus YNL298W, strain CLA4, stronger effect = lower value 0.996 | S. cerevisiae deletion strains, locus YNL307C, strain MCK1, stronger effect = lower value 1.01 | S. cerevisiae deletion strains, locus YNL322C, strain KRE1 (second series), stronger effect = lower value 1.03 | S. cerevisiae deletion strains, locus YNL322C, strain KRE1, stronger effect = lower value 0.983 | S. cerevisiae deletion strains, locus YNR049C, strain mso1, stronger effect = lower value 1.02 | S. cerevisiae deletion strains, locus YNR052C, strain pop2, stronger effect = lower value 0.995 | S. cerevisiae deletion strains, locus YOL006C, strain TOP1, stronger effect = lower value 1.01 | S. cerevisiae deletion strains, locus YOL012C, strain htz1 0.903 | S. cerevisiae deletion strains, locus YOL147C, strain pex11, stronger effect = lower value 0.994 | S. cerevisiae deletion strains, locus YOR001W, strain rrp6, stronger effect = lower value 1.05 | S. cerevisiae deletion strains, locus YOR061W, strain CKA2, stronger effect = lower value 0.969 | S. cerevisiae deletion strains, locus YOR069W, strain VPS5, stronger effect = lower value 0.993 | S. cerevisiae deletion strains, locus YOR070C, strain gyp1, stronger effect = lower value 1.02 | S. cerevisiae deletion strains, locus YOR080W, strain dia2, stronger effect = lower value 1.02 | S. cerevisiae deletion strains, locus YOR083W, strain WHI5, stronger effect = lower value 1.06 | S. cerevisiae deletion strains, locus YOR106W, strain vam3, stronger effect = lower value 1.07 | S. cerevisiae deletion strains, locus YOR136W, strain idh2, stronger effect = lower value 0.991 | S. cerevisiae deletion strains, locus YOR144C, strain elg1, stronger effect = lower value 0.991 | S. cerevisiae deletion strains, locus YOR184W, strain ser1, stronger effect = lower value 1 | S. cerevisiae deletion strains, locus YOR231W, strain MKK1, stronger effect = lower value 0.999 | S. cerevisiae deletion strains, locus YOR265W, strain rbl2, stronger effect = lower value 1.02 | S. cerevisiae deletion strains, locus YOR270C, strain vph1, stronger effect = lower value 1.14 | S. cerevisiae deletion strains, locus YOR290C, strain snf2, stronger effect = lower value 1.07 | S. cerevisiae deletion strains, locus YOR316C, strain cot1, stronger effect = lower value 0.988 | S. cerevisiae deletion strains, locus YPL051W, strain arl3, stronger effect = lower value 1.05 | S. cerevisiae deletion strains, locus YPL055C, strain LGE1, stronger effect = lower value 0.997 | S. cerevisiae deletion strains, locus YPL078C, strain atp4, stronger effect = lower value 1.08 | S. cerevisiae deletion strains, locus YPL106C, strain sse1, stronger effect = lower value 1.04 | S. cerevisiae deletion strains, locus YPL240C, strain hsp82, stronger effect = lower value 1.01 | S. cerevisiae deletion strains, locus YPL241C, strain CIN2, stronger effect = lower value 0.984 | S. cerevisiae deletion strains, locus YPL256C, strain CLN2, stronger effect = lower value 0.961 | S. cerevisiae deletion strains, locus YPR119W, strain clb2, stronger effect = lower value 0.993 | S. cerevisiae deletion strains, locus YPR141C, strain kar3, stronger effect = lower value 0.991 | S. cerevisiae deletion strains, locus YPR163C, strain tif3, stronger effect = lower value 1 | S. cerevisiae deletion strains, locus YPR167C, strain met16, stronger effect = lower value 0.998 | S. cerevisiae deletion strains, strain wtn01, stronger effect = lower value 1.03 | S. cerevisiae strains, strain wild type, stronger effect = lower value 0.993
